The whole screen tested about 69,000 compounds, of which about 8,600 (12%) showed an effect of 50% or more. Many of the other results were omitted from the sample, so strong results are more common in it than they were.

The test system of the test is Plasmodium berghei. The test is described as follows: Screen against P. berghei liver stage (PbLuc), transformed with Luciferase, at 10uM. Format: functional, HepG2. The note with it: tested at 10 uM.
On to `CC(C)C(=O)N1CCC(c2nc3c([nH]2)CCCNC3=O)CC1`, for which the INHIBITION stood at 25.9%.
The same measure for `O=c1ccn([C@H]2CCN(Cc3ncc[nH]3)CC[C@@H]2O)c(=O)[nH]1`: 24.4%; for `CCc1nc(C)c(C(=O)NCCNc2cnccn2)s1`: 4.88%; for `Cc1nccn1-c1cc(CNC(=O)NCC2CCCO2)ccn1` (stereo not drawn): -2.33%.
The figure for `CNc1nc(C2CCCN(C(=O)C(C)C)C2)nc2c1CN(C)CC2` (stereo not drawn) is 12.3%.
The figure for `CCC(CC)NC(=O)Cn1cc(-c2ccccc2)cn1` is 48.4%.
Consider `Cn1cnc2c1CCN(Cc1nc(COc3ccc(F)cc3)no1)C2`, for which the INHIBITION is listed as 53.8%.
The figure for `CN1CCC(CN(C)C(=O)c2cc(C3CCCN3C)ccn2)CC1` (stereo not drawn) is -12.9%; for `Cc1cn2nc(N3CCCCC3Cn3cccn3)sc2n1` (stereo not drawn) it is 11.6%; for `O=C(Cn1c(=O)[nH]c2cn(-c3ccccc3)c(=O)n21)Nc1ccccc1` it is 23.2%.
For the compound `Cc1ccccc1OC1CN(Cc2c(C)nc3ccccn23)C1`, the INHIBITION is listed as 91.8%.
The figure for `O=C(c1ccc[nH]1)N1CCc2cc(S(=O)(=O)N3CCOCC3)ccc2C1` is 42.8%.
The figure for `Cc1nc(C2(O)CCCNCC2)sc1CCOc1ccc(F)cc1` (stereo not drawn) is 47.2%; for `CN(C)CCN1CCO[C@@H]2CN(C(=O)c3cccs3)CC[C@@H]2C1` it is 15.9%.
The same measure for `CCCc1cnc(C)nc1N1CCC2(CCCO2)CC1`: 13.1%; for `Cc1cc(CN2CCN(CC(O)c3cccc(F)c3)CC2)no1` (stereo not drawn): -17.6%; for `Cc1nn(C)c(N2CCOCC2)c1CNCc1ccnc(N(C)C)c1`: 38.7%.
With `CCc1n[nH]c(C2CN(C(=O)c3ncoc3CC)CCO2)n1` (stereo not drawn), the INHIBITION was -19.9%.
The same measure for `Cn1cc(N)c(-c2nnc3n2CCCC3)n1`: 42.6%; for `Cc1ccc(CN(CCCn2ccnc2)Cc2[nH]cnc2C)s1`: 9.93%.
The figure for `Cc1ccc(-n2cccn2)cc1S(=O)(=O)N1C[C@H]2CC[C@@H](C1)N(C)C2` is 48.1%.
The figure for `O=C(NCCn1ccnc1-c1cc2n(n1)CCNC2)c1ccncc1` is 62.4%; for `CCOCC1CN(Cc2cnn(C)c2)Cc2nn(CC3CC3)cc21` (stereo not drawn) it is 67.2%; for `Cc1nccn1-c1ccc(C(C)Nc2cnn(C)c(=O)c2Cl)cc1` (stereo not drawn) it is 52.6%.
Turning to `Cn1nccc1NC(=O)Cn1ccc(-c2ccc3c(c2)OCO3)n1`, the INHIBITION stood at 43.4%.
As for `Cn1ncc2c1NC(=O)CC2c1ccccc1Cl` (stereo not drawn), the INHIBITION is reported as 54.5%.
The figure for `Cc1cc(-c2ccc(=O)n(CCNC(=O)C3CC3)n2)c(C)o1` is -21.2%.
The figure for `CC(C)CCC(C)NC(=O)CN1C=Nc2ccccc2S1(=O)=O` (stereo not drawn) is 12.7%; for `CN(C)CCO[C@H]1CN(C(=O)c2cscn2)[C@@H]2COC[C@H]12` it is -16.1%; for `Cc1ccc(O)c(C(=O)N2CCCC(NC(=O)C(C)C)C2)c1` (stereo not drawn) it is 5.9%.
The same measure for `CC(C)n1nnnc1-c1ccc(NC(=O)CCC(F)(F)F)cc1F`: 40.3%; for `CCCS(=O)(=O)N1Cc2ccnn2CC(c2nc(C)no2)C1` (stereo not drawn): 28.2%; for `CN(Cc1ccccc1)C1(C(=O)O)Cc2ccccc2C1`: 26.1%.
Take `O=C(CCN1CCNCC1)N1CCC2(CC1)c1ccccc1CC2O` (stereo not drawn): the INHIBITION worked out at 31.6%.
`CN(C)C(=O)Cn1cc(C(=O)N2CCCc3cccc(F)c32)nn1`: the INHIBITION came to 28.6%.
The same measure for `COc1cccc(C(=O)N2CCc3ncnc(C)c3CC2)c1`: -34.9%.
The same measure for `O=C(NC1(c2nccs2)CCCC1)c1[nH]nc(C2CC2)c1Cl`: 56.6%; for `CCN1CCn2c(C)cnc2C12CCN(C(=O)c1ccc(Cl)cc1)CC2`: 31.9%.
The same measure for `Cc1noc(C)c1CN1C[C@H](OCC2CC2)[C@H]2COC[C@H]21`: -41%.
For the compound `COc1cc2c(cc1OC)C(=O)C(Sc1nnc(C)o1)C2` (stereo not drawn), the INHIBITION came out at 27.5%.
The figure for `O=S(=O)(C1CC1)N1CC[C@]2(C[C@@H](Oc3ccccn3)CO2)C1` is 17.3%; for `CC(c1nncn1C)n1cc(-c2cc(CN3CCCC3)cs2)nn1` (stereo not drawn) it is 57.2%.
The same measure for `CCN(CCNC(=O)Nc1nnc(C)s1)C(=O)OC(C)(C)C`: -19.3%; for `CCc1cccc2cc(CNCCOC)c(=O)[nH]c12`: 24.95%; for `CCCNC(=O)C(C)NC(=O)Nc1ccccc1SC(F)F` (stereo not drawn): 41.5%.
The figure for `COC[C@H]1CN(CC2CC2)C(=O)[C@@H]2CCN(Cc3ccoc3)CC[C@H]12` is 11.3%.
As for `CCc1nccn1C1CCCN(C(=O)c2cnc3onc(C)c3c2)C1` (stereo not drawn), the INHIBITION was determined as 66.4%.
Take `O=C(C1CCOC1)N1CCC2(CCN(Cc3nccs3)C2)CC1` (stereo not drawn): the INHIBITION worked out at 46.2%.
The same measure for `CCNC(=O)C1CCN(c2nccc(C3CCCC3)n2)C1` (stereo not drawn): -2.34%; for `CC(C)N1CCO[C@@H]2CN(S(=O)(=O)c3cccs3)CC[C@@H]2C1`: 42.4%.
With `COc1ccc(CC2CCCN2CCCC#N)cc1` (stereo not drawn), the INHIBITION came to 35.9%.
The same measure for `CC(C)(C)n1cc(C(=O)N2CCN(Cc3ccco3)CC2)cn1`: 6.15%; for `O=C(c1cc(C2CC2)[nH]n1)N1CCN(c2nccs2)CC1`: 6.02%.

For the origin of these results see ChEMBL document CHEMBL4513216, “Probing the Open Global Health Chemical Diversity Library for Multistage-Active Starting Points for Next-Generation Antimalarials” (ACS Infect Dis, 2020).
